Common to all, as to test: NCI-60 one-dose screen, 48 h (100 = growth as untreated, 0 = no growth, -100 = all killed)
What all share (details): 10 µM unless noted

For assay [1], the system named is DU-145 prostate.
For assay [2], the system named is K-562 leukemia.
The test system of assay [3] is MALME-3M melanoma.
In assay [4] the test system is MDA-MB-231 breast.
Assay [5] relates to RXF 393 renal.
In assay [6] the test system is SF-268 CNS.
Assay [7] has as its system SF-295 CNS.
Assay [8] deals with SF-539 CNS.
For assay [9], the system named is UACC-257 melanoma.
Assay [10] relates to M14 melanoma.

Compounds without any hit were thinned out: in the full panel of roughly 83,000, 20% have a hit.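 Cells were grown in 96-well plates and exposed to the test compound at a single concentration for 48 hours; results are reported as percent growth, with values below 10 considered active.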 Values without a mark were called inactive. Activity calls are given as the source filed them.

For the compound `CCCCCCC1(C)NCCO1` (stereo not given), the growth in [1] is 111%; in assay [2], 104%; in [3], 105%; in [4], 104%; in assay [5], 118%; in assay [6] it was 93.6%. The growth in assay [7] was 102%; in assay [8], 110%; in [9], 99%; in [10], 104%.
`CCn1c(=S)[nH]c2c(=O)n(C)c(=O)n(C)c21`: the growth in [1] was 111%; in assay [2], 105%; in assay [3], 99.6%; in assay [4] it was 115%; in assay [5], 106%; in assay [6], 114%. In addition, the growth in [7] was 104%; in assay [8], 95.3%; in [9], 92%; in assay [10], 95.5%.
Regarding `Cc1ccc(NC(=S)NNC(=S)NNc2ccccc2)cc1C`, the growth in assay [1] was 77.9%; in assay [2], 8.18% (active); in assay [3], 102%; in assay [4], 104%; in assay [5], 96.3%; in assay [6], 55.1%. Further, the growth in assay [7] was 109%; in [8] it was 103%; in assay [9], 98.6%; in assay [10], 115%.
For `CCN1CCN(c2cc(C(=O)Nc3nc(-c4cc(OC)c(OC)c(OC)c4)cs3)cc(C(F)(F)F)c2)CC1`, the growth in assay [1] is 74.9%; in [2] it was 3.83% (active); in assay [3], 69.3%; in assay [4] it was 47%; in assay [5], 69.3%; in assay [6] it was 65.1%. The growth in assay [7] was 83.2%; in [8], 75.6%; in assay [9], 88.6%; in [10], 42.1%.
`CN1C(=O)/C(=C/c2cn(-c3ccccc3)nc2-c2ccccc2)SC1=S`: the growth in assay [1] was 105%; in assay [2], 92.6%; in assay [3], 114%; in assay [4], 92.8%; in assay [5], 110%; in assay [6], 104%. The growth is 89.6% in [7], 99.5% in [8], 106% in assay [9] and 103% in [10].
Take `CCOC(=O)/C=C1\S/C(=N\Nc2cc(=O)[nH]c3ccc(Cl)cc23)N(c2ccccc2)C1=O`: the growth in assay [1] is 96.7%; in assay [2], 54.1%; in [3], 92.6%; in assay [4] it was 92.2%; in [5] it was 77.2%; in [6], 96%. In addition, the growth in assay [7] was 102%; in assay [8] it was 99.6%; in assay [9], 95.6%; in assay [10] it was 87.3%.
As to `O=C1/C(=C/c2ccc(-c3ccc(Br)cc3)o2)SC(=S)N1CCc1ccc(O)cc1`, the growth is 15.7% in assay [1]; 3.25% (active) in assay [2]; 73.5% in assay [3]; 82.9% in assay [4]; 80.5% in assay [5]; 44.4% in [6]. The growth in assay [7] is 100%; in [8], 86.5%; in assay [9] it was 77.4%; in assay [10] it was 50.9%.
Regarding `O=C(OCc1ccc2c(Cl)cc(Cl)c(O)c2n1)n1cncn1`, the growth is 38.7% in assay [1]; 18.2% in assay [2]; 33% in assay [3]; 59.6% in assay [4]; 45.9% in [5]; 24.1% in [6]. Moreover, the growth in [7] was 20%; in assay [8], 15.7%; in [9] it was 41.2%; in assay [10], 20.4%.
Regarding `CCOC(=O)Cn1c(O)c(N=Nc2ccc(S(N)(=O)=O)cc2)c2cc(Br)ccc21`, the growth in assay [1] is 78.7%; in assay [2], 65.4%; in assay [3], 79.5%; in [4] it was 67.6%; in assay [5], 43.3%; in assay [6] it was 97.2%. Also, the growth in assay [7] is 96.8%; in assay [8], 16%; in [9], 96.3%; in assay [10] it was 87.8%.
`Oc1ccc(CCn2c(O)c(/C=C3\CN=c4ccccc4=N3)sc2=S)cc1`: the growth in assay [1] was 28%; in [2], 22.9%; in [3], 62.3%; in assay [4] it was 26%; in [5] it was 45.1%; in assay [6] it was 75%. The growth in [7] is 93.6%; in assay [8], 20.7%; in [9] it was 71.4%; in assay [10], 62.4%.
Turning to `CCCCN[C@H]1CC[C@@]2(C)[C@@H](CC[C@@]3(C)[C@H]2[C@H](O)C[C@H]2/C(=C(\CCC=C(C)C)C(=O)OC)[C@@H](OC(C)=O)C[C@@]23C)[C@@H]1C`, the growth was 112% in assay [1]; 30.5% in assay [2]; 96.9% in [3]; 114% in [4]; 103% in [5]; 100% in assay [6]. In addition, the growth was 99% in assay [7], 99.3% in [8], 98.1% in assay [9] and 96.2% in assay [10].
Consider `COc1cc2c(c(OC)c1OC)CCC(c1cccc(C(=O)Nc3cccc(Br)c3)c1)O2` (stereo not given), for which the growth is 85.1% in assay [1]; 52.1% in assay [2]; 102% in assay [3]; 17.6% in assay [4]; 78.6% in assay [5]; 67.1% in assay [6]. Besides, the growth was 64.5% in assay [7], 99.4% in assay [8], 74.1% in assay [9] and 73.9% in assay [10].
For the compound `C#CCOc1ccc2ncnc(Nc3cccc(NC(=O)C=C)c3)c2c1`, the growth in assay [1] is 54%; in [2] it was 70.6%; in assay [3], 73.9%; in assay [4], 58.1%; in assay [5], 6.44% (active); in assay [6], 55.9%. The growth was 91.6% in [7], 59.2% in assay [8], 69.5% in assay [9] and 62.8% in assay [10].

Source of the values: PubChem BioAssay (NCI).
